{"source": "paper PMC7862700", "about": "“An all-to-all approach to the identification of sequence-specific readers for epigenetic DNA modifications on cytosine”", "experiment_in_all_cases": "DAPPL (digital affinity profiling via proximity ligation, sequencing); 10 mM Tris-HCl pH 7.5, 50 mM NaCl, 1 mM DTT, 4% glycerol, room temperature, 30 min; GST-TFs on glutathione beads, 16-mer random dsDNA library, 0.1% formaldehyde crosslink after washing; high values mean tight binding", "key": {"FEV": {"biological_target": "T1, FEV (Homo sapiens, UniProt Q99581 1-238)", "T1 sequence": "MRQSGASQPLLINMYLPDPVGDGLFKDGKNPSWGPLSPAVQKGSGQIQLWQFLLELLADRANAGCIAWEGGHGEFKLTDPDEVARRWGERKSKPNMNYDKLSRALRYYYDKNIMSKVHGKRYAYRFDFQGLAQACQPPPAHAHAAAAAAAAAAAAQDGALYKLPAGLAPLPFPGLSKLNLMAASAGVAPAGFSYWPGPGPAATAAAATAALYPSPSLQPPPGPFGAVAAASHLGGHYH", "conditions": "protein: recombinant; tags: N-terminal GST; dsDNA, one strand shown", "method_in_brief": "(§1)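 Each value of binding signal is a hexamer's read frequency for a factor divided by the same hexamer's frequency in the tag-only sample. Barcoded, bead-captured GST fusions of human transcription factors made in yeast were pooled with that sample and incubated with 200 nmole of a random double-stranded 16-mer DNA library in Tris/NaCl/DTT/glycerol buffer at room temperature for 30 min. Washing, 0.1% formaldehyde crosslinking, proximity ligation, PCR and Illumina NextSeq500 sequencing followed.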"}, "ETV5": {"biological_target": "ETV5 (Homo sapiens, UniProt P41161 1-510)", "sequence (P41161 whole entry)": "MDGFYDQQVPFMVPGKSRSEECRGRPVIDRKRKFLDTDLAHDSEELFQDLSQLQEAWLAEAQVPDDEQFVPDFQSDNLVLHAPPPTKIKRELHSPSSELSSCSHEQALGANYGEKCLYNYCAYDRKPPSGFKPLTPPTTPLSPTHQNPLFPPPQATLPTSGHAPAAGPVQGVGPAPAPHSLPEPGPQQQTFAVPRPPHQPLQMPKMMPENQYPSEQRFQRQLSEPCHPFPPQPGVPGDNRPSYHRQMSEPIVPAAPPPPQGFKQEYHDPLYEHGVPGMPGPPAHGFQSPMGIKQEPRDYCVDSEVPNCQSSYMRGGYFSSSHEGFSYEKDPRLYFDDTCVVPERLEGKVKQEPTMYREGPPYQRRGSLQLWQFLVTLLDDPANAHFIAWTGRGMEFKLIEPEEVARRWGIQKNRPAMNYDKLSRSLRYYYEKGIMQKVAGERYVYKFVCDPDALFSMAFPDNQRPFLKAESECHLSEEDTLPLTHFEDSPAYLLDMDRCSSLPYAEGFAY", "conditions": "protein: recombinant; tags: N-terminal GST; dsDNA, one strand shown", "method_in_brief": "as §1"}, "HSF1": {"biological_target": "HSF1 (Homo sapiens, UniProt Q00613 1-529)", "sequence (Q00613 whole entry)": "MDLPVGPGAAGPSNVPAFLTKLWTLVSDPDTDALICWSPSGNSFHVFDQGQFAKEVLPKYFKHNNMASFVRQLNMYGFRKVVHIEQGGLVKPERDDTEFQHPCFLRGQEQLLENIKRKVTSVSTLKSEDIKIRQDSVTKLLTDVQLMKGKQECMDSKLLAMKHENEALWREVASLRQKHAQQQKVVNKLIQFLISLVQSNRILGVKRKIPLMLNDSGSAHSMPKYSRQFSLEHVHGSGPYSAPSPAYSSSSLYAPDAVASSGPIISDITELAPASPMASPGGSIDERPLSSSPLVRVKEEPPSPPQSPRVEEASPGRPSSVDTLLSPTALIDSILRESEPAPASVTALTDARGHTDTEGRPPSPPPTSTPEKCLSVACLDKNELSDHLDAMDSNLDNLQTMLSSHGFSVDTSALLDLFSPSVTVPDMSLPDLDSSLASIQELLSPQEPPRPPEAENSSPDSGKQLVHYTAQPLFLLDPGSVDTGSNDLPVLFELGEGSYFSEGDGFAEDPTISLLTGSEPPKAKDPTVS", "conditions": "protein: recombinant; tags: N-terminal GST; chain copies: 3; dsDNA, one strand shown", "method_in_brief": "as §1"}, "SPIC": {"biological_target": "T2, SPIC (Homo sapiens, UniProt Q8N5J4 1-248)", "T2 sequence": "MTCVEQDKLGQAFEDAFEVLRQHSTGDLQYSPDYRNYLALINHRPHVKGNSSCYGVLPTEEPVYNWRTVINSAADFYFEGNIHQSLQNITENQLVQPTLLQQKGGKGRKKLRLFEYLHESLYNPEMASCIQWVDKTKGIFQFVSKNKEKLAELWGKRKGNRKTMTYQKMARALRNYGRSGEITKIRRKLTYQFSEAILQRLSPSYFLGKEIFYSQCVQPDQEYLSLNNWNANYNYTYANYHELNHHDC", "conditions": "protein: recombinant; tags: N-terminal GST; dsDNA, one strand shown", "method_in_brief": "as §1"}, "ELF4": {"biological_target": "ELF4 (Homo sapiens, UniProt Q99607 1-663)", "sequence (Q99607 whole entry)": "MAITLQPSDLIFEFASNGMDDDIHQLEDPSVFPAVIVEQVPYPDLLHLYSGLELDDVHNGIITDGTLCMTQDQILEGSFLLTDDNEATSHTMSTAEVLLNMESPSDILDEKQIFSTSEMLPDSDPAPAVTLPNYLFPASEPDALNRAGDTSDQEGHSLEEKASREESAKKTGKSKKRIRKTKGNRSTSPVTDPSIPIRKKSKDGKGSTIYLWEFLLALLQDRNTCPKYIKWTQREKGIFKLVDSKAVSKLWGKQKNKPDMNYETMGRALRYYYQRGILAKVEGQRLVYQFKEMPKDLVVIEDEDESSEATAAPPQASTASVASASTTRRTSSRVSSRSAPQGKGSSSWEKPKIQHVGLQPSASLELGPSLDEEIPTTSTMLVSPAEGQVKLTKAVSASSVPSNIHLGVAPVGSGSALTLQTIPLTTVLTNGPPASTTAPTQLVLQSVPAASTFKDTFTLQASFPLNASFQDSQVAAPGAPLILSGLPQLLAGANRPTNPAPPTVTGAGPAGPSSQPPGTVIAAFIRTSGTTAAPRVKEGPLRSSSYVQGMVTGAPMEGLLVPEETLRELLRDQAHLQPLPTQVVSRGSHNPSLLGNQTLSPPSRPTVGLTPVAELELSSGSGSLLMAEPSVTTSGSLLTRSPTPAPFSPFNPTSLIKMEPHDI", "conditions": "protein: recombinant; tags: N-terminal GST; dsDNA, one strand shown", "method_in_brief": "as §1"}, "ELK4": {"biological_target": "T3, ELK4 (Homo sapiens, UniProt P28324-2 1-405)", "T3 sequence": "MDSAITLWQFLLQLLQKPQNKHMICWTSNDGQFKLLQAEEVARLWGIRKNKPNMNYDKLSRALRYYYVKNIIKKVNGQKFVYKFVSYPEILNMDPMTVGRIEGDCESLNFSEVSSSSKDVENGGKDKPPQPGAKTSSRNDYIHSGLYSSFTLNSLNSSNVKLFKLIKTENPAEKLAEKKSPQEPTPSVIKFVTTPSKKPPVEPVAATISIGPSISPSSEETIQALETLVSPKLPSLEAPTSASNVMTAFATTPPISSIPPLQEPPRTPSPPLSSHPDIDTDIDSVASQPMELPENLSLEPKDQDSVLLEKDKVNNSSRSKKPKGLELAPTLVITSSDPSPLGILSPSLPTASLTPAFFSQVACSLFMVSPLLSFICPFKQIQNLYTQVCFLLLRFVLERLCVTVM", "conditions": "protein: recombinant; tags: N-terminal GST; dsDNA, one strand shown", "method_in_brief": "as §1"}, "ETV2": {"biological_target": "T4, ETV2 (Homo sapiens, UniProt O00321 1-342)", "T4 sequence": "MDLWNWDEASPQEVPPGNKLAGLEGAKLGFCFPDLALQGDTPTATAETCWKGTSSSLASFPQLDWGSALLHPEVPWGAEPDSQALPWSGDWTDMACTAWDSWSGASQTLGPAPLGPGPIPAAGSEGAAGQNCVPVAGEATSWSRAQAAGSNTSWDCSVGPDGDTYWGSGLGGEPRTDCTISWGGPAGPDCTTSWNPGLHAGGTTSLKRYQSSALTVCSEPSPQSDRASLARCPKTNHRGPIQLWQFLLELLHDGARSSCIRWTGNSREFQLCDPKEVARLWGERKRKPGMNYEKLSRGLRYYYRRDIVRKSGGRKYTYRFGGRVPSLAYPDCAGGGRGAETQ", "conditions": "protein: recombinant; tags: N-terminal GST; dsDNA, one strand shown", "method_in_brief": "as §1"}, "ELF3": {"biological_target": "T5, ELF3 (Homo sapiens, UniProt P78545 1-371)", "T5 sequence": "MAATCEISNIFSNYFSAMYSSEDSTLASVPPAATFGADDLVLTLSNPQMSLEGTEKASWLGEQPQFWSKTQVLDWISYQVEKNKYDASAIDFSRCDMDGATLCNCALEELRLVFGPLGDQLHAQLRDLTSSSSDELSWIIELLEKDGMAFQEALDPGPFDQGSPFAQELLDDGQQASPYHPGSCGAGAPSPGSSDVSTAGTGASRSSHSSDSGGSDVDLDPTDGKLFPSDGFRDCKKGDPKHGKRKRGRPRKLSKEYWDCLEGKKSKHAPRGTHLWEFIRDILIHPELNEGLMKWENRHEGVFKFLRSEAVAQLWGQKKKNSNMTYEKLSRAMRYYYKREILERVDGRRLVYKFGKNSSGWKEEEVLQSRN", "conditions": "protein: recombinant; tags: N-terminal GST; dsDNA, one strand shown", "method_in_brief": "as §1"}, "CRX": {"biological_target": "CRX (Homo sapiens, UniProt O43186 1-299)", "sequence (O43186 whole entry)": "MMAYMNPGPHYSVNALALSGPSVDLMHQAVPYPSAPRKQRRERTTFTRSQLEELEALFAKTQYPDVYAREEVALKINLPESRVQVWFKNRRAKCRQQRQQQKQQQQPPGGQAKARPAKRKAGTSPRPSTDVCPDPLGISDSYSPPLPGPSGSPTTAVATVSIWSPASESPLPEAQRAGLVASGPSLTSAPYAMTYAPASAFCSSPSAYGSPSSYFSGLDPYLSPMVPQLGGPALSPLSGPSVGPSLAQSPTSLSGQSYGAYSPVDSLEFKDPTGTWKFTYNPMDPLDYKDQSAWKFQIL", "conditions": "protein: recombinant; tags: N-terminal GST; dsDNA, one strand shown", "method_in_brief": "as §1"}}}
{"sequence": "CCGCCT", "values": [{"measurement": "binding signal", "setting": "FEV", "result": "1.43 fold enrichment (6-mer frequency, TF over GST control)"}, {"measurement": "binding signal", "setting": "ETV5", "result": "1.6 fold enrichment (6-mer frequency, TF over GST control)"}, {"measurement": "binding signal", "setting": "HSF1", "result": "1.08 fold enrichment (6-mer frequency, TF over GST control)"}, {"measurement": "binding signal", "setting": "SPIC", "result": "1.61 fold enrichment (6-mer frequency, TF over GST control)"}, {"measurement": "binding signal", "setting": "ELF4", "result": "1.52 fold enrichment (6-mer frequency, TF over GST control)"}, {"measurement": "binding signal", "setting": "ELK4", "result": "1.45 fold enrichment (6-mer frequency, TF over GST control)"}, {"measurement": "binding signal", "setting": "ETV2", "result": "1.46 fold enrichment (6-mer frequency, TF over GST control)"}, {"measurement": "binding signal", "setting": "ELF3", "result": "1.35 fold enrichment (6-mer frequency, TF over GST control)"}, {"measurement": "binding signal", "setting": "CRX", "result": "1.25 fold enrichment (6-mer frequency, TF over GST control)"}]}
